Measurements published in ChEMBL document CHEMBL4513216, “Probing the Open Global Health Chemical Diversity Library for Multistage-Active Starting Points for Next-Generation Antimalarials” (ACS Infect Dis, 2020).
Hit rate of the full screen: of about 69,000 compounds, about 8,600 (12%) showed an effect of 50% or more. The sample as a whole holds a higher share of strong results than the screen did.

Tested on: Plasmodium berghei
Assay: Screen against P. berghei liver stage (PbLuc), transformed with Luciferase, at 10uM
Assay type: functional, HepG2
Details: tested at 10 uM

First: COC(=O)N1CCCC(C(=O)NCCc2c[nH]c3cc(C)ccc23)C1 (centres undefined)
Second: Cc1nc(C2CCCN(C(=O)c3cccc(S(C)(=O)=O)c3)C2)no1 (centres undefined)
The INHIBITION of the first is lower: 47.9% for the first, 51.3% for the second.

First: CC(=O)NCCn1ccc(-c2ccccn2)n1
Second: CNC(=O)c1cccnc1NCCOc1ccccc1
The INHIBITION of the first is higher: -13% for the first, -81.6% for the second.

First: O=C(c1ccc(-c2cccc3c2CCNC3)o1)N1CCCC1
Second: O=C1NC2(CCc3ccccc31)CCN(C(=O)c1cccnc1)C2 (centres undefined)
The INHIBITION of the first is lower: 9.56% for the first, 12.085% for the second.

Going from `Cc1nn(C)c2ncc(CNCCc3ccccn3)cc12` to `CN(Cc1cnn(C)c1)C(=O)Nc1cccnc1-n1cccn1`, the INHIBITION falls from 39.7% to -24.9%.

Going from `CCN1CC2(CCCCN2C(=O)c2ccsc2)CC1=O` (centres undefined) to `CCN1CCOCC2(CCCN(C(=O)c3conc3C)C2)C1` (centres undefined), the INHIBITION rises from -8.51% to 12.4%.

Going from `CC(=O)N1CCC1c1cc(N2CC(O)C2)nc(C)n1` (centres undefined) to `Cc1nc(C2CCCN(C(=O)c3cc(C)sc3C)C2)no1` (centres undefined), the INHIBITION rises from 3.8% to 81.2%.

Compared with `Cc1nc2n(n1)CC(NCc1cc(Cl)c3c(c1)OCCO3)CC2` (centres undefined), `Cc1noc([C@H]2C[C@H]3OCC[C@H]3N(Cc3ccc4c(c3)OCO4)C2)n1` is higher in INHIBITION: 13.6% for the first, 17.6% for the second.

First: Cn1cc(CN2CCCC3(CCN(C(=O)c4cnccn4)C3)C2)cn1 (centres undefined)
Second: CNC(=O)COC1COC2(CCN(c3cnccn3)CC2)C1 (centres undefined)
The INHIBITION of the first is higher: 49.7% for the first, 36.4% for the second.

First: NC(=O)CCc1cccc(C2CCNCC2)n1
Second: CC(C)c1cc(C2CCN(C(=O)Cn3cnc4ccccc43)CC2)[nH]n1
The INHIBITION of the first is lower: 6.26% for the first, 86.6% for the second.

First: Clc1cccc(Cl)c1CN(CCCN1CCOCC1)Cc1cccnc1
Second: CN(Cc1ccc(F)cc1)CC1(O)CCN(C(=O)c2ccncc2)C1 (centres undefined)
The INHIBITION of the first is lower: 19.3% for the first, 27.8% for the second.

First: CCNc1nc(C)c(C(=O)N(C)Cc2nc(CC)no2)s1
Second: CCNc1nc(C(=O)N(C)Cc2nc(CC)no2)cs1
The INHIBITION of the first is lower: 20.9% for the first, 53.4% for the second.

First: CCCc1nc(C(=O)N(C)Cc2cc(CC)no2)cs1
Second: Cc1nc(C2CCCN(C(=O)c3cnc(C)s3)C2)no1 (centres undefined)
The INHIBITION of the first is lower: -59.5% for the first, -38% for the second.

Going from `COC(=O)CNC(=O)c1cn(-c2ccccn2)c(=O)c2ccccc12` to `CSc1c(CC(=O)O)n(C)c2ccccc12`, the INHIBITION rises from -21.4% to -9.98%.

Going from `CC(C)N1[C@H](CN2CCCC2)C[C@@H]2CN(C(=O)c3ccoc3)CC[C@@H]21` to `CCN1CCN(C(=O)C2CC(=O)N(c3cnn(C(C)C)c3)C2)CC1` (centres undefined), the INHIBITION rises from 15.9% to 23.1%.

Going from `COc1cc(C)c(C2CC(=O)NCc3nc4sccn4c32)cc1C` (centres undefined) to `COc1cc(C2CC(=O)NCc3nc4sccn4c32)cc(OC)c1O` (centres undefined), the INHIBITION rises from -9.18% to 39.3%.

Compared with `CCC1CC(=O)NCc2nc3sc(C)cn3c21` (centres undefined), `Cc1nc(C2CCCN(C(=O)c3sc(C)nc3C)C2)no1` (centres undefined) is lower in INHIBITION: 53.3% for the first, 43.4% for the second.

Going from `Cc1cc(F)ccc1NC(=O)NCC(C)N1CCOCC1` (centres undefined) to `CC(C(=O)NCCN1CCOCC1)n1cncn1` (centres undefined), the INHIBITION falls from 39% to -2.33%.

Compared with `c1ccc(OCCNC2=NCCCN2)cc1`, `Fc1ccc(OCCCNC2=NCCCN2)cc1` is lower in INHIBITION: 77.9% for the first, 35.4% for the second.

Compared with `Fc1ccc(OCCCNC2=NCCN2)cc1`, `Cn1cc(NCCOc2ccc(F)cc2)cn1` is lower in INHIBITION: 54.4% for the first, 8.09% for the second.

Going from `c1ccc(OCCSC2=NCCN2)cc1` to `CNC(=O)[C@@H](CC(C)C)N1CCC[C@H]1C(=O)N(C)Cc1ccccc1`, the INHIBITION falls from 35% to 25.3%.

First: CNC(=O)COC1COC2(CCN(c3ccc(C)nn3)CC2)C1 (centres undefined)
Second: Cc1ccc(N2CCC3(CC2)CC(OCC(=O)N(C)C)CO3)nn1 (centres undefined)
The INHIBITION of the first is higher: 54.1% for the first, 29% for the second.

First: CNC(=O)COC1COC2(CCN(c3ncccn3)CC2)C1 (centres undefined)
Second: CNC(=O)COC1COC2(CCN(c3ccc(C#N)cc3)CC2)C1 (centres undefined)
The INHIBITION of the first is lower: 27.5% for the first, 64.9% for the second.

Compared with `COC1COC2(CCN(c3ccc(C#N)cc3)CC2)C1` (centres undefined), `O=C([C@@H]1CC[C@@H]2[C@@H](CCN2Cc2cccc(F)c2)O1)N1CCCCO1` is higher in INHIBITION: -36.5% for the first, -7.48% for the second.

First: CC(C)c1cc(C2CCN(Cc3cc(F)cc(F)c3)CC2)[nH]n1
Second: Cc1n[nH]c(C)c1CN1CCC(c2cc(C(C)C)n[nH]2)CC1
The INHIBITION of the first is higher: 49.5% for the first, 13.9% for the second.

Going from `CC(C)c1cc(C2CCN(C(=O)Cn3nc4ccccc4n3)CC2)[nH]n1` to `CC(C)c1cc(C2CCN(C(=O)Cn3cnnn3)CC2)[nH]n1`, the INHIBITION falls from 53.2% to 35.1%.

Compared with `CC(C)c1cc(C2CCN(C(=O)Cn3cncn3)CC2)[nH]n1`, `CCc1nc(C2CCCN(C(=O)C3=NN(C(C)C)C(=O)CC3)C2)no1` (centres undefined) is higher in INHIBITION: 17% for the first, 28.7% for the second.

Going from `CCS(=O)(=O)N1Cc2cncn2CC(C(=O)NCC2CC2)C1` (centres undefined) to `Cc1nc(C2CCCN(C(=O)c3ccc(S(C)(=O)=O)cc3)C2)no1` (centres undefined), the INHIBITION falls from 24% to -29.8%.
